Compound activity from PubChem BioAssay.
This is a sample that favours compounds with a hit; in the whole collection about 3.7% have one here.
MazF activator: activators of E. coli MazEF toxin-antitoxin RNase; P0AE70; FAM/BHQ RNA-DNA oligo cleavage fluorescence, 5 h; activation, % at 20 µM; 0.32% of 350,000 active; AID 504720; in the data active = activation above about 50%
BoNT-F LC inh: inhibitors of Botulinum neurotoxin F light chain protease; Multiplex microsphere protease cleavage assay, flow cytometry; inhibition, % at 10 µM; 0.22% of 360,000 active; in the data active = inhibition above about 35%, passing the limit was not always enough; inconclusive = no clear call, values can overlap the other calls; also: plate controls were buffer without enzyme for full effect and enzyme alone for no effect
BoNT A protease: BoNT A light chain protease inhibition; multiplex microsphere protease substrate cleavage, flow cytometry; inhibition, % at 10 µM; 0.17% of 360,000 active; AID 588499; also: plate controls were buffer without enzyme for full effect and enzyme alone for no effect
Bead autofluor: counter-screen for toxin protease inhibitors: compound fluorescence. compound autofluorescence counterscreen, microsphere flow cytometry; stronger effect = higher value. fluorescence intensity (no concentration beside the values). 3.1% of 360,000 active. AID 624483; in the data active = fluorescence intensity above about 16000; inconclusive = no clear call, values can overlap the other calls
Anthrax LF inh2: blocks Bacillus anthracis lethal factor protease; 0.12% of 360,000 active; AID 588501; inhibition, % at 10 µM; multiplex microsphere protease cleavage assay, LF; P15917; also: plate controls were buffer without enzyme for full effect and enzyme alone for no effect
* = called active by the depositor; ? = inconclusive; nt = no result given. Rule as the data show it, unless noted: active = inhibition above about 30%; inconclusive = no clear call, values can overlap the other calls; inactive = below that.

SMILES	MazF activator	BoNT-F LC inh	BoNT A protease	Bead autofluor	Anthrax LF inh2
CCOc1ccc(C2CC(c3ccccc3)Nc3nc(N)nn32)cc1 (configuration not stated)	-4	5	?	18914*	3
CC1(C)C(C=C(Cl)Cl)C1C(=O)N1CCN(c2ccccc2)CC1 (configuration not stated)	-7	-1	1	22705*	-5
COc1ccc2nc(NC(=O)c3ccoc3C)sc2c1	9	1	1	21922*	1
COc1ccc(CNCCSc2nnnn2C)cc1OC	1	0	2	19838*	0
COCCNc1nc(NCCN2CCNC2=O)c2sc(-c3ccccc3)cc2n1	nt	-1	0	3964	-4
Cc1nc2ccc(NS(=O)(=O)c3ccc(C)c(C)c3)cc2s1	-13	-23	-1	3345	-1
Cc1ccccc1S(=O)(=O)NC(=O)C1(C)CCN1C(=O)Cc1cccs1 (configuration not stated)	nt	-7	-1	4164	2
COCCOC(=O)c1c(C)oc2ccc(OC(=O)COc3c(F)c(F)c(F)c(F)c3F)cc12	-7	6	2	22277*	-1
COc1ccc2nc3n(c(=O)c2c1)-c1ncccc1C(=O)NC3Cc1ccccc1 (configuration not stated)	4	-7	-1	3888	-4
O=C(c1ccc2c(=O)n(Cc3ccc4c(c3)OCO4)c(=O)[nH]c2c1)N1CCN(c2ccccc2)CC1	62*	-3	-1	5207	3
CCCCCCCCN1C(=O)[C@H](CC(=O)NCCC(C)C)C[C@@]2(C(=O)OCC)CCCC=C12	nt	-2	-1	5816	-12
Cc1onc(-c2ccccc2)c1C(=O)OCC(=O)c1ccc(F)cc1	7	0	0	3580	0
CCOC(=O)COc1c(Br)cc(C2NC(=O)NC(C)=C2C(C)=O)cc1OC (configuration not stated)	2	2	4	15350	-2
O=C(Nc1nnc(SCc2ccccc2)s1)c1cccs1	2	0	0	2670	-2
COc1ccc(C2CC(C(F)(F)F)n3nc(CO)c(Cl)c3N2)cc1OC (configuration not stated)	-14	-2	0	16477*	-1
O=C(O)CCN1C(=O)/C(=C\c2ccc(-c3nc4ccccc4s3)o2)SC1=S	-10	11	47*	2421	40*
Cc1ccc(NC(=O)c2cc(S(=O)(=O)N3CCCCC3)ccc2N2CCOCC2)cc1	1	-5	1	3866	1
O=C(CSc1nnc(C2CC2)n1C1CC1)N1CCN(c2ccc(O)cc2)CC1	-3	-12	0	2905	-6
O=C(CSc1nnnn1-c1ccccc1)N1CCc2ccccc2C1	2	0	-1	22363*	-2
Cn1c(=O)c2c(nc(NCC3CCCC(CN)C3)n2Cc2ccc(Cl)cc2Cl)n(C)c1=O (configuration not stated)	6	-38	-2	3431	-22
CC(=O)Cc1nsc(NC(=O)c2ccccc2Cl)n1	4	-10	-1	3289	-4
CC(C)c1ccc(C(=O)N2CCCCC2c2cc(C(=O)Nc3ccncc3)no2)cc1 (configuration not stated)	nt	-3	0	3631	-4
COc1ccc(C(=O)c2c(N)sc3c2CCN(C)C3)cc1	-10	-51	34*	4611	-7
CCCNC(=O)C1(C)CCN(Cc2csc3ccccc23)C1 (configuration not stated)	nt	-2	0	3476	-2
CCOc1ccc(C(=O)COc2ccc(NC(C)=O)cc2)cc1	-5	5	0	3073	-2
SMILES	MazF activator	BoNT-F LC inh	BoNT A protease	Bead autofluor	Anthrax LF inh2
CC1=C(C#N)C(NC(=O)C(C)(C)C)(C(F)(F)F)C(=O)N1 (configuration not stated)	4	-4	-2	21687*	-1
Cc1ccc(-n2c(SCC(=O)NCc3ccco3)nnc2-c2cccnc2)c(C)c1	-2	1	1	22964*	2
COc1cc(S(=O)(=O)Nc2c(C)cc(C)cc2C)ccc1Cl	0	4	5	17705*	-12
CCN(CC)C(=O)c1ccc(NC(=O)Cn2nc(C)c3ccccc3c2=O)cc1	7	3	?	22310*	-4
Cc1ccc(C)c(NC(=O)CSc2nnc([C@@H](N)Cc3c[nH]c4ccccc34)o2)c1	3	-12	-4	24677*	-3
COc1ccc(CNCCSc2nnnn2C)c(OC)c1OC	1	-2	-1	4273	-2
CC1CCCN(C(=O)c2ccc3c(=O)n(Cc4ccc5c(c4)OCO5)c(=S)[nH]c3c2)C1 (configuration not stated)	-6	-2	0	22529*	1
N#Cc1c(N)[nH]c(=S)c(C#N)c1-c1ccccc1	-7	3	1	20825*	0
CCS(=O)(=O)N1CCN(C2Cc3ccccc3C2)CC1	9	0	?	22089*	-1
CN(C(=O)C1Cc2c(-c3ccc(Cl)cc3)ccnc2O1)c1ccccc1 (configuration not stated)	nt	-4	0	3681	3
CCCc1[nH]n(-c2nc3ccccc3s2)c(=O)c1C=NCCN1CCOCC1	3	27	?	15365	-7
O=c1nc2s/c(=C\c3ccco3)c(=O)n2nc1Cc1ccc(F)cc1	2	-4	-2	25032*	-2
COc1ccc(C2C(C(C)=O)=C(O)C(=O)N2C)c(OC)c1 (configuration not stated)	-4	?	-1	3990	7
Cc1ccc(CSc2nc3sc(C)c(C)c3c(=O)n2Cc2ccco2)cc1	8	3	1	9563	-9
COCCNC(=O)c1ccc(CS(=O)(=O)c2ccc(C)cc2)o1	2	-2	-1	22139*	-3
O=C(Cc1cccs1)NCc1ccccc1F	2	-5	-5	21726*	0
CN(C)S(=O)(=O)c1ccc(Oc2ccccc2)cc1	3	-4	1	2918	1
Nc1nc2ccccc2cc1C(=O)NCCCCc1ccccc1	nt	-2	0	6281	4
COCCn1c(COc2ccc(Cl)cc2)nnc1SCC(N)=O	8	3	2	22516*	-1
CC1(C(=O)NS(=O)(=O)C2CC2)CCCN(C(=O)c2cccc(OC(F)(F)F)c2)C1 (configuration not stated)	nt	2	0	3645	4
CC(C)(C)[C@H]1COC(=O)[C@H](NC(=O)OCC2c3ccccc3-c3ccccc32)C/C=C\C[C@@H](CC(=O)N(CCO)Cc2ccccc2)C(=O)N1	4	-3	0	3026	0
CC(=O)Nc1nc(COc2ccc3ccccc3c2)cs1	2	-1	-2	23460*	-8
